PubChem BioAssay (NCATS)
Inconclusive results are not listed. The source made the active and inactive calls. The call rests on the fitted dose curve; in most records, active means well fitted curve in the direction sought with a large enough effect; inconclusive means small, poorly fitted or top-dose-only effect, or another doubt; inactive means no such curve, though single readings can be large; an effect the other way counts as inactive or inconclusive.

What was measured:
[1] = qHTS of pediatric cancer cell lines to identify multiple opportunities for drug repurposing: Primary screen for A673 cells (AID 1347092); further: nearly all actives have a fitted effect of over 45% in size; further: potency means the concentration at half of the fitted maximal effect; on activity change, negative = cytotoxic: on the % scale 0 is the no-effect control and ±100 the full control effect
Outline: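 Titration-based qHTS on A673 cells: MIPE compounds spanned 11 points (0.78 nM to 46 µM final), NPC compounds 8 points (0.59 nM to 46 µM final). Viability after 48 h was measured by ATP luminescence.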

[2] = qHTS of pediatric cancer cell lines to identify multiple opportunities for drug repurposing: Primary screen for SK-N-MC cells (AID 1347093); further: potency means the concentration at half of the fitted maximal effect;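 on activity change, negative = cytotoxic: series mostly up to about 46 µM; plate controls were DMSO neutral control for no effect and bortezomib for full effect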
Outline: (§1)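 Metabolically active cells were quantified by ATP-dependent luminescence (CellTiter-Glo, 15 min at room temperature) following 48 h treatment. Cells had been plated at 500-1,000 per well and settled for 5 h beforehand.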

[3] = qHTS of pediatric cancer cell lines to identify multiple opportunities for drug repurposing: Primary screen for BT-37 cells (AID 1347094); further: potency means the concentration at half of the fitted maximal effect;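 on activity change, negative = cytotoxic: series mostly up to about 57 µM; plate controls were DMSO for no effect and bortezomib for full effect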
Outline: (§2)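 Viability was measured as metabolically active cells after 48 hours of treatment, read by CellTiter-Glo luminescence. Compounds were tested at multiple final concentrations, giving concentration-response curves.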

[4] = qHTS of pediatric cancer cell lines to identify multiple opportunities for drug repurposing: Primary screen for NB-EBc1 cells (AID 1347095); further: potency means the concentration at half of the fitted maximal effect;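 on activity change, negative = cytotoxic: plate controls were DMSO neutral control for no effect and bortezomib for full effect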
Outline: as §2

[5] = qHTS of pediatric cancer cell lines to identify multiple opportunities for drug repurposing: Primary screen for U-2 OS cells (AID 1347096); further: nearly all actives have a fitted effect of over 50% in size; further: potency means the concentration at half of the fitted maximal effect;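 on activity change, negative = cytotoxic: plate controls were DMSO wells for no effect and bortezomib positive control wells for full effect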
Outline: (§3)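 Cells (500-1,000/well) in growth media were settled 5 h at 37 degrees C, then given compounds for 48 h. Viability was read as CellTiter-Glo luminescence. Primary runs used MIPE at 11 points (0.78 nM-46 µM) and NPC at 8 points (0.59 nM-46 µM); follow-ups used 11 points.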

[6] = qHTS of pediatric cancer cell lines to identify multiple opportunities for drug repurposing: Primary screen for Saos-2 cells (AID 1347097); further: nearly all actives have a fitted effect of over 40% in size; further: potency means the concentration at half of the fitted maximal effect; on activity change, negative = cytotoxic: on the % scale 0 is the no-effect control and ±100 the full control effect
Outline: as §2

[7] = qHTS of pediatric cancer cell lines to identify multiple opportunities for drug repurposing: Primary screen for SK-N-SH cells (AID 1347098); further: nearly all actives have a fitted effect of over 65% in size;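 on activity change, negative = cytotoxic: DMSO served as neutral control and bortezomib at 2.3 µM as positive control; on the % scale 0 is the no-effect control and ±100 the full control effect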
Outline: (§4)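 Cells (500-1,000/well) rested 5 h, then received compounds for 48 h; metabolically active cells were measured by CellTiter-Glo luminescence. Final concentrations spanned up to 46 µM (MIPE, 11-point) or 0.59 nM-46 µM (NPC, 8-point) in primary screens, 11-point in follow-ups.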

[8] = qHTS of pediatric cancer cell lines to identify multiple opportunities for drug repurposing: Primary screen for NB1643 cells (AID 1347099); further: nearly all actives have a fitted effect of over 50% in size;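 on activity change, negative = cytotoxic: plate controls were DMSO neutral control for no effect and bortezomib positive control for full effect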
Outline: as §2

[9] = qHTS of pediatric cancer cell lines to identify multiple opportunities for drug repurposing: Primary screen for LAN-5 cells (AID 1347100);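 on activity change, negative = cytotoxic: plate controls were DMSO neutral control for no effect and bortezomib positive control for full effect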
Outline: as §3

[10] = qHTS of pediatric cancer cell lines to identify multiple opportunities for drug repurposing: Primary screen for BT-12 cells (AID 1347101); further: nearly all actives have a fitted effect of over 25% in size;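 on activity change, negative = cytotoxic: plate controls were DMSO for no effect and bortezomib positive control for full effect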
Outline: as §4

[11] = qHTS of pediatric cancer cell lines to identify multiple opportunities for drug repurposing: Primary screen for Rh18 cells (AID 1347102); further: nearly all actives have a fitted effect of over 65% in size; on activity change, negative = cytotoxic: on the % scale 0 is the no-effect control and ±100 the full control effect
Outline: as §3

[12] = qHTS of pediatric cancer cell lines to identify multiple opportunities for drug repurposing: Primary screen for OHS-50 cells (AID 1347103); further: nearly all actives have a fitted effect of over 40% in size;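 on activity change, negative = cytotoxic: plate controls were DMSO neutral control for no effect and bortezomib positive control for full effect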
Outline: as §4

[13] = qHTS of pediatric cancer cell lines to identify multiple opportunities for drug repurposing: Primary screen for RD cells (AID 1347104); further: nearly all actives have a fitted effect of over 55% in size;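 on activity change, negative = cytotoxic: plate controls were DMSO for no effect and bortezomib for full effect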
Outline: as §2

[14] = qHTS of pediatric cancer cell lines to identify multiple opportunities for drug repurposing: Primary screen for MG 63 (6-TG R) cells (AID 1347105); further: nearly all actives have a fitted effect of over 50% in size
Outline: as §2

[15] = qHTS of pediatric cancer cell lines to identify multiple opportunities for drug repurposing: Primary screen for control Hh wild type fibroblast cells (AID 1347106);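 further: series mostly up to about 46 µM; on the % scale 0 is the no-effect control and ±100 the full control effect; a drop in luminescence marks cytotoxicity and a rise apparent proliferation; nearly all actives have a fitted effect of over 55% in size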
Outline: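 Viability after 48 h compound treatment at 37C, 500-1,000 cells/well, read as ATP luminescence with CellTiter-Glo. Primary screens used 11-point (MIPE, 0.78 nM-46 µM) or 8-point (NPC, 0.59 nM-46 µM) final concentrations; follow-up screens used 11-point dilutions.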

[16] = qHTS of pediatric cancer cell lines to identify multiple opportunities for drug repurposing: Primary screen for Rh30 cells (AID 1347107); further: nearly all actives have a fitted effect of over 75% in size
Outline: as §3

[17] = qHTS of pediatric cancer cell lines to identify multiple opportunities for drug repurposing: Primary screen for Rh41 cells (AID 1347108); further: nearly all actives have a fitted effect of over 70% in size;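 on activity change, negative = cytotoxic: series mostly up to about 46 µM; luminescence drop marks cytotoxic hits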
Outline: as §2

[18] = qHTS of pediatric cancer cell lines to identify multiple opportunities for drug repurposing: Confirmatory screen for NB1643 cells (AID 1347109); further: potency means the concentration at half of the fitted maximal effect; nearly all actives have a fitted effect of over 45% in size
Outline: as §3

[19] = qHTS of pediatric cancer cell lines to identify multiple opportunities for drug repurposing: Confirmatory screen for A673 cells (AID 1347110);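 further: potency means the concentration at half of the fitted maximal effect; cells exposed to compound for 48 h before the viability read; nearly all actives have a fitted effect of over 65% in size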
Outline: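 Forty-eight-hour viability assay. Follow-up compounds ran at 11-point dilutions; positive control bortezomib at 2.3 uM final, neutral control DMSO.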

[20] = qHTS of pediatric cancer cell lines to identify multiple opportunities for drug repurposing: Confirmatory screen for SK-N-MC cells (AID 1347111); conditions: SK-N-MC cell viability;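 further: potency means the concentration at half of the fitted maximal effect; cells exposed to compound for 48 h before the readout; nearly all actives have a fitted effect of over 70% in size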
Outline: as §1

C[N+](C)(C)CCCCCCCCCC[N+](C)(C)C
inactive: Potency [1] | Potency [2] | Potency [3] | Potency [4] | Potency [5] | Potency [6] | Potency [7] | Potency [8] | Potency [9] | Potency [10] | Potency [11] | Potency [12] | Potency [13] | Potency [14] | outcome [15] | Potency [16] | Potency [17]

C[C@]12C=CC(=O)C=C1CC[C@H]1[C@@H]3C[C@@H](O)[C@](O)(C(=O)CO)[C@@]3(C)C[C@H](O)[C@@]12F
active: Potency [18] 6570 nM | Potency [19] 1040 nM | Potency [20] 7370 nM
inactive: Potency [1] | Potency [2] | Potency [3] | Potency [4] | Potency [5] | Potency [6] | Potency [7] | Potency [8] | Potency [9] | Potency [10] | Potency [11] | Potency [12] | Potency [13] | Potency [14] | outcome [15] | Potency [16] | Potency [17]

NC/C=C/C(=O)O
inactive: Potency [1] | Potency [2] | Potency [3] | Potency [4] | Potency [5] | Potency [6] | Potency [7] | Potency [8] | Potency [9] | Potency [10] | Potency [11] | Potency [12] | Potency [13] | Potency [14] | outcome [15] | Potency [16] | Potency [17]

Cc1ccc(=O)n(-c2ccccc2)c1
inactive: Potency [1] | Potency [2] | Potency [3] | Potency [4] | Potency [5] | Potency [6] | Potency [7] | Potency [8] | Potency [9] | Potency [10] | Potency [11] | Potency [12] | Potency [13] | Potency [14] | outcome [15] | Potency [16] | Potency [17]

CCN(CC)CCNC(=O)c1cc(S(C)(=O)=O)ccc1OC
inactive: Potency [1] | Potency [2] | Potency [3] | Potency [4] | Potency [5] | Potency [6] | Potency [7] | Potency [8] | Potency [9] | Potency [10] | Potency [11] | Potency [12] | Potency [13] | Potency [14] | outcome [15] | Potency [16] | Potency [17]

CN(C)CCOC(=O)COc1ccc(Cl)cc1
inactive: Potency [1] | Potency [2] | Potency [3] | Potency [4] | Potency [5] | Potency [6] | Potency [7] | Potency [8] | Potency [9] | Potency [10] | Potency [11] | Potency [12] | Potency [13] | Potency [14] | outcome [15] | Potency [16] | Potency [17]

c1ccc2c(c1)CCCC2C1=NCCN1 (stereo not drawn)
inactive: Potency [1] | Potency [2] | Potency [3] | Potency [4] | Potency [5] | Potency [6] | Potency [7] | Potency [8] | Potency [9] | Potency [10] | Potency [11] | Potency [12] | Potency [13] | Potency [14] | outcome [15] | Potency [16] | Potency [17]

C[n+]1cc2c3c(ccc2c2ccc4cc5c(cc4c21)OCO5)OCO3
active: Potency [1] 1160 nM | Potency [2] 1300 nM | Potency [3] 2130 nM | Potency [4] 1030 nM | Potency [5] 2910 nM | Potency [6] 4110 nM | Potency [7] 1500 nM | Potency [8] 1160 nM | Potency [9] 1160 nM | Potency [10] 1690 nM | Potency [11] 2060 nM | Potency [12] 2130 nM | Potency [13] 1840 nM | Potency [14] 2310 nM | Potency [16] 2590 nM | Potency [17] 2590 nM | Potency [18] 1020 nM | Potency [19] 1150 nM | Potency [20] 1290 nM

CN(C)C(=O)Oc1cccc([N+](C)(C)C)c1
inactive: Potency [1] | Potency [2] | Potency [3] | Potency [4] | Potency [5] | Potency [6] | Potency [7] | Potency [8] | Potency [9] | Potency [10] | Potency [11] | Potency [12] | Potency [13] | Potency [14] | outcome [15] | Potency [16] | Potency [17]

NCCCNCCSP(=O)(O)O
inactive: activity change, negative = cytotoxic [1] 5.74% [at 9.22 µM] | activity change, negative = cytotoxic [2] -14.6% [at 9.22 µM] | activity change, negative = cytotoxic [3] 7.29% [at 11.5 µM] | activity change, negative = cytotoxic [4] 10.2% [at 9.22 µM] | activity change, negative = cytotoxic [5] 2.93% [at 9.22 µM] | activity change, negative = cytotoxic [6] -20.9% [at 9.22 µM] | activity change, negative = cytotoxic [7] -0.785% [at 11.4 µM] | activity change, negative = cytotoxic [8] 7.51% [at 9.22 µM] | activity change, negative = cytotoxic [9] 27.4% [at 9.22 µM] | activity change, negative = cytotoxic [10] 8.37% [at 11.5 µM] | activity change, negative = cytotoxic [11] 9.05% [at 9.22 µM] | activity change, negative = cytotoxic [12] 5.02% [at 11.5 µM] | activity change, negative = cytotoxic [13] 5.99% [at 9.22 µM] | activity change, negative = cytotoxic [14] -7.37% [at 9.22 µM] | activity change, negative = cytotoxic [15] 2.73% [at 9.22 µM] | activity change, negative = cytotoxic [16] 17.5% [at 9.22 µM] | activity change, negative = cytotoxic [17] 20.1% [at 9.22 µM]

CCN(CC)CCNC(=O)c1ccc(NC(C)=O)cc1
inactive: Potency [1] | Potency [2] | Potency [3] | Potency [4] | Potency [5] | Potency [6] | Potency [7] | Potency [8] | Potency [9] | Potency [10] | Potency [11] | Potency [12] | Potency [13] | Potency [14] | outcome [15] | Potency [16] | Potency [17]

NC(=O)N1c2ccccc2C=Cc2ccccc21
inactive: Potency [1] | Potency [2] | Potency [3] | Potency [4] | Potency [5] | Potency [6] | Potency [7] | Potency [8] | Potency [9] | Potency [10] | Potency [11] | Potency [12] | Potency [13] | Potency [14] | outcome [15] | Potency [16] | Potency [17]

NC(=O)c1ncn([C@@H]2O[C@H](CO)[C@@H](O)[C@H]2O)c1O
inactive: Potency [1] | Potency [2] | Potency [3] | Potency [4] | Potency [5] | Potency [6] | Potency [7] | Potency [8] | Potency [9] | Potency [10] | Potency [11] | Potency [12] | Potency [13] | Potency [14] | outcome [15] | Potency [16] | Potency [17]

NS(=O)(=O)c1cc2c(cc1Cl)NC(C1CC3C=CC1C3)NS2(=O)=O (stereo not drawn)
inactive: Potency [1] | Potency [2] | Potency [3] | Potency [4] | Potency [5] | Potency [6] | Potency [7] | Potency [8] | Potency [9] | Potency [10] | Potency [11] | Potency [12] | Potency [13] | Potency [14] | outcome [15] | Potency [16] | Potency [17]
